Compound activity from PubChem.
TIM10 inh – growth inhibitors of TIM10 yeast strain | AID 463195 | 330,000 compounds, 1.4% hits | inhibition, % at 10 µM | S. cerevisiae TIM10 strain growth, BacTiter-Glo luminescence, 24 h;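 active = inhibition of 40% or more at the single tested concentration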;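 also: wild-type TIM10 isogenic control strain grown at permissive 25 °C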
PfHsp90 set2 – reduces growth (ATP signal) of yeast expressing P. falciparum Hsp90; inhibition, % at 9.4 µM; S. cerevisiae expressing PfHsp90, BacTiter-Glo ATP, 48 h; yeast lacking PDR1 and PDR3 efflux regulators; AID 504621; 310,000 compounds, 0.32% hits;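 active = every replicate shows inhibition above about 80%, whatever the replicate mean, limit read from the data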
tim23-1 inh – growth inhibitors of tim23-1 mutant yeast. S. cerevisiae tim23-1 growth, BacTiter-Glo luminescence, 24 h. inhibition, % at 20 µM. 330,000 compounds, 1.3% hits;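 active = growth inhibition of the mutant yeast at or above 50%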;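 also: temperature-sensitive mutant grown at 25 °C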
tim10-1 inh – inhibits growth of tim10-1 mutant yeast. S. cerevisiae tim10-1 ts strain growth, BacTiter-Glo, 24 h. inhibition, % at 20 µM. 330,000 compounds, 2.2% hits. AID 463190;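 active = inhibition of at least 40%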;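 also: mutant grown at 25 °C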
Rce1 inhib – blocks yeast Ras-converting enzyme; 290,000 compounds, 0.27% hits; Q03530; yeast membranes, quenched prenylated peptide cleavage fluorescence; calls only; AID 2563;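 active = fall in fluorescence gain of 50% or more versus controls, with final raw signal at or below 3038400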
Target sequence (Q03530 whole entry, looked up): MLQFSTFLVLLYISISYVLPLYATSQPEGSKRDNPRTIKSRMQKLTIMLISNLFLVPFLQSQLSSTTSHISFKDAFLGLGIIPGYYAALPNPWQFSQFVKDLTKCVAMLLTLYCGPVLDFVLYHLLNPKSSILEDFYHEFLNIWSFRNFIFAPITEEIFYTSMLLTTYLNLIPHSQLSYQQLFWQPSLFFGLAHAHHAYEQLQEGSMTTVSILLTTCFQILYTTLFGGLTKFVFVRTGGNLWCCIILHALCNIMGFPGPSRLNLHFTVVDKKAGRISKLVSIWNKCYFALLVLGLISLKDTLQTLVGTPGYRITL
tim10-1 conf – confirmation of tim10-1 mutant yeast growth inhibitors. shares compounds with tim10-1 inh. S. cerevisiae tim10-1 ts strain growth, BacTiter-Glo, 24 h. inhibition, % at 20 µM. 7,400 compounds, 56% hits;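 active = inhibition of yeast growth at or above a set limit in either of two repeat tests at 20 µM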;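 also: tim10-1 mutant grown at permissive 25 °C to find synthetic lethal compounds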
A number is an active result; - = inactive; . = no result given. Sampled rows, rich in hits. Any-hit rate of the full collection: about 3.7%.

SMILES | TIM10 inh | PfHsp90 set2 | tim23-1 inh | tim10-1 inh | Rce1 inhib | tim10-1 conf
CCCOc1nc2ccccc2cc1/C=C/C(=O)O | - | - | - | - | - | .
Cc1ncc(CN2CCC(n3nccc3NC(=O)c3ccccc3)CC2)s1 | - | - | - | - | - | .
CN(C1CCCCC1)S(=O)(=O)c1cccc2nsnc12 | - | - | - | - | - | .
Cc1ccc(C(=O)Nc2ccc(C(=O)N/N=C/c3c[nH]c4ccccc34)cc2)cc1 | - | - | - | - | - | .
Cc1ccccc1Nc1nc(-c2cccnc2)nc2ccccc12 | - | - | - | 43 | - | -
C=C(C)C1Cc2c(C)nn(-c3nc(C)cc(C)n3)c2C1 (configuration not stated) | - | - | - | 42 | - | -
CCOC(=O)C1CCCN(C2CC(=O)N(c3cccc(C(F)(F)F)c3)C2=O)C1 (configuration not stated) | - | 119.7 | - | 56.2 | - | 41.7
O=C(O)/C=C/C(=O)Nc1ccc(Oc2ccc(NC(=O)/C=C/C(=O)O)cc2)cc1 | - | . | - | - | - | .
C#CCNC(=O)C1=C[C@H](C2CCCCC2)C[C@H](OCc2ccc(CO)cc2)O1 | - | - | - | - | - | .
Cc1nc(N2CCN(C(=O)COc3ccccc3)CC2)c2c(C)c(C)sc2n1 | - | - | - | 41 | - | -
Cc1ccc(N=Nc2c(N)[nH]n3c(=O)cc(-c4ccccc4)nc23)cc1 | - | . | - | 50 | - | -
O=S(=O)(c1ccccc1)N1CCN(C(=S)Nc2ccccc2)CC1 | - | - | - | - | - | .
CCOC(=O)c1c2c(n(C)c1COC)C(=O)C(=O)c1ccc(Br)cc1-2 | - | . | - | 48 | - | -
CC(C)(C)c1cc(N2CCOCC2)n2ncc(-c3ccc(Cl)cc3)c2n1 | - | - | - | - | - | .
CNC(=S)N/N=C(\C)c1ccccc1 | - | - | - | - | - | .
CCOC(=O)c1oc2nc(CC(C)C)c3c(c2c1N)CCC3 | - | - | - | 40.4 | - | -
COc1cccc(Oc2nnnn2-c2ccccc2)c1 | - | - | - | 41.7 | - | 32.9
O=C(Nc1nc2cc3c(cc2s1)OCO3)C1CC1 | - | - | - | - | - | .
COc1ccc(C(=O)/C=C2/c3ccccc3CC(C)(C)N2C)cc1 | - | . | - | 47 | - | -
CCC(=O)N1CCN(c2nc(CC)nc3sc4c(c23)CCCC4)CC1 | - | - | - | - | - | .
COc1ccc(-c2csc(CCn3nc(C)cc3C)n2)cc1 | - | - | - | 41 | - | 35
COc1cccc(NC(=O)CSc2c3c(nc4ccccc24)CCCC3)c1 | - | - | - | 43 | - | -
Cc1nnc(NN2CCOCC2)[nH]c1=O | - | - | - | - | - | .
Cc1ccc(OCc2n[nH]c(=S)n2-c2ccc(Cl)cc2)cc1 | - | - | - | - | - | .
O=C1CC(N2CCN(c3ccccc3Cl)CC2)C(=O)N1c1ccccc1 (configuration not stated) | - | - | - | 49 | - | -
SMILES | TIM10 inh | PfHsp90 set2 | tim23-1 inh | tim10-1 inh | Rce1 inhib | tim10-1 conf
Cc1ccc(OCCn2c(C3CC(=O)N(Cc4ccccc4)C3)nc3ccccc32)cc1 (configuration not stated) | - | - | - | - | - | .
COc1ccc(N2C(=O)CC(N3CCN(c4ccc(Cl)cc4)CC3)C2=O)cc1 (configuration not stated) | - | - | - | - | - | .
Cc1ccc(-c2csc(N3CCN(CCCn4c(-c5ccncc5)nc5ccccc54)CC3)n2)cc1 | - | - | - | 40 | - | -
Cc1ccccc1C(=O)NC1CCN(CC(=O)N2CCCCC2C)CC1 (configuration not stated) | - | - | - | - | - | .
Cc1nn(Cc2ccccc2Cl)c(C)c1NC(=O)C1C2CCC(O2)C1C(=O)O (configuration not stated) | . | - | . | . | - | .
COc1ccccc1NC(=S)N1CCN(c2nc(-c3ccccc3)cs2)CC1 | - | . | - | 47 | - | -
COc1cc2[nH]c(C(=O)N3CCC(Cc4ccccc4)CC3)cc2c(OC)c1OC | - | - | - | 44 | - | -
Cc1cccc(C(=O)N/C(=C\c2ccc(C)o2)C(=O)O)c1 | - | - | - | - | - | .
COc1ccccc1C(=O)COC(=O)/C(=C/c1ccccc1)NC(C)=O | - | - | - | - | - | .
CCOc1ccc(-n2cc(-c3ccccc3)c3c(N4CCOCC4)ncnc32)cc1 | - | - | - | - | - | .
COc1ccc(NC(=O)[C@H](C)NC(=O)C2CCN(S(=O)(=O)c3ccc(OC)cc3)CC2)cc1 | - | - | - | - | - | .
COc1ccccc1/C=C1\SC(=S)N(NS(=O)(=O)c2ccc(C)cc2)C1=O | - | - | - | 44 | - | -
COc1ccc(OC)c(-c2cc(C(=O)Nc3c(C)nn(Cc4ccc(Cl)cc4)c3C)no2)c1 | - | . | - | 43 | - | 32
CC(=O)Oc1cccc(C(=O)Nc2ccccc2C(=O)N2CCCC2)c1 | - | - | - | - | - | .
CC(C)(C)OC(=O)N(CCc1ccccc1)Cc1cccc(OCc2cccc(NC(=O)c3ccccc3)c2)c1 | . | - | . | . | . | .
COc1ccc(OC)c(-n2c(SCC(=O)Nc3cc(C)on3)nnc2-c2c[nH]c3ccccc23)c1 | - | - | - | 52 | - | -
CCCCCCSc1ccc([C@H]2N[C@@](C)(C(=O)OC)[C@H]3C(=O)N(C)C(=O)[C@@H]23)cc1 | - | - | - | 44 | - | 35
COc1ccc(C(=S)N2CCN(S(=O)(=O)c3ccccc3)CC2)cc1 | - | - | - | 46 | - | -
COc1ccccc1[C@@H]1C(c2cccc(C)c2)=NN(c2ccc(Br)cc2)[C@H]1C(=O)N1CCOC1=O | - | - | - | - | . | .
Cn1c(=O)n(C)c2cc([N+](=O)[O-])c(N3CCN(C(=O)c4cccc(Cl)c4)CC3)cc21 | - | - | - | 41 | - | -
CC(Sc1ccc(Cl)cc1)C(=O)Nc1ccc2c(c1)OCO2 (configuration not stated) | - | - | - | - | - | .
Clc1ccccc1/C=C/c1ccnc2ccccc12 | - | - | - | 44 | - | -
CCOC(=O)CC(NC(=O)c1cccc2c1C(=O)N(Cc1cccnc1)C2)c1ccc(OC(C)C)cc1 (configuration not stated) | - | - | - | - | - | .
CN1CCN(C(=O)CCN2C(=O)/C(=C/c3ccc(F)cc3)SC2=S)CC1 | - | - | - | - | - | .
CC1=Nc2cc(C(=O)NCc3ccco3)ccc2Sc2ccc(C)cc21 | - | - | - | 44 | - | -
COc1cc(/C=C(\C#N)C(=O)Nc2cccnc2)ccc1OC(C)C | . | - | . | . | . | .
CCCc1cc(=O)oc2cc(OCC(=O)N3CCc4ccccc43)ccc12 | - | - | - | - | - | .
CSc1nc2c(c(-c3ccccc3)c1C#N)CCC2 | - | - | - | 48 | - | 32
COc1cc(CNc2cccc3[nH]c(C(F)(F)F)nc23)cc(OC)c1 | - | - | - | 42 | - | -
CCc1ccc2nc(N(CCCN(C)C)C(=O)c3ccc(S(=O)(=O)N4CCc5ccccc5C4)cc3)sc2c1 | - | . | - | - | - | .
